Experimental data: the supplement of paper PMC11001985

compound: C#CCNC(=O)CCSSCCC(=O)NCCc1ccc(C=O)c(C=O)c1; assay: lysine labeling ratio R10:1 (500 µM / 50 µM probe), SILAC-ABPP in living cells; higher = lower intrinsic lysine reactivity toward the probe, active = 2 or less; conditions: HeLa; probe concentrations 500 vs 50 µM
Summary of the method: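 The two probe levels, 50 µM and 500 µM, of an alkyne-tagged, disulfide-linked lysine probe were applied to living light and heavy SILAC HeLa cells in PBS at room temperature, and the labels were run in both forward and reverse orientation. Mixed lysates underwent biotin-azide click chemistry, trypsin digestion, neutravidin capture, DTT release and alkylation before LC-MS/MS on a TIMS-TOF Pro. R is the filtered median high-probe/low-probe MS1 peptide ratio for each lysine, summarised as the median over forward and reverse replicates. Nothing above 20 is reported; such values are set to 20.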

Sequence of UniProt Q15149 (Q15149 whole entry): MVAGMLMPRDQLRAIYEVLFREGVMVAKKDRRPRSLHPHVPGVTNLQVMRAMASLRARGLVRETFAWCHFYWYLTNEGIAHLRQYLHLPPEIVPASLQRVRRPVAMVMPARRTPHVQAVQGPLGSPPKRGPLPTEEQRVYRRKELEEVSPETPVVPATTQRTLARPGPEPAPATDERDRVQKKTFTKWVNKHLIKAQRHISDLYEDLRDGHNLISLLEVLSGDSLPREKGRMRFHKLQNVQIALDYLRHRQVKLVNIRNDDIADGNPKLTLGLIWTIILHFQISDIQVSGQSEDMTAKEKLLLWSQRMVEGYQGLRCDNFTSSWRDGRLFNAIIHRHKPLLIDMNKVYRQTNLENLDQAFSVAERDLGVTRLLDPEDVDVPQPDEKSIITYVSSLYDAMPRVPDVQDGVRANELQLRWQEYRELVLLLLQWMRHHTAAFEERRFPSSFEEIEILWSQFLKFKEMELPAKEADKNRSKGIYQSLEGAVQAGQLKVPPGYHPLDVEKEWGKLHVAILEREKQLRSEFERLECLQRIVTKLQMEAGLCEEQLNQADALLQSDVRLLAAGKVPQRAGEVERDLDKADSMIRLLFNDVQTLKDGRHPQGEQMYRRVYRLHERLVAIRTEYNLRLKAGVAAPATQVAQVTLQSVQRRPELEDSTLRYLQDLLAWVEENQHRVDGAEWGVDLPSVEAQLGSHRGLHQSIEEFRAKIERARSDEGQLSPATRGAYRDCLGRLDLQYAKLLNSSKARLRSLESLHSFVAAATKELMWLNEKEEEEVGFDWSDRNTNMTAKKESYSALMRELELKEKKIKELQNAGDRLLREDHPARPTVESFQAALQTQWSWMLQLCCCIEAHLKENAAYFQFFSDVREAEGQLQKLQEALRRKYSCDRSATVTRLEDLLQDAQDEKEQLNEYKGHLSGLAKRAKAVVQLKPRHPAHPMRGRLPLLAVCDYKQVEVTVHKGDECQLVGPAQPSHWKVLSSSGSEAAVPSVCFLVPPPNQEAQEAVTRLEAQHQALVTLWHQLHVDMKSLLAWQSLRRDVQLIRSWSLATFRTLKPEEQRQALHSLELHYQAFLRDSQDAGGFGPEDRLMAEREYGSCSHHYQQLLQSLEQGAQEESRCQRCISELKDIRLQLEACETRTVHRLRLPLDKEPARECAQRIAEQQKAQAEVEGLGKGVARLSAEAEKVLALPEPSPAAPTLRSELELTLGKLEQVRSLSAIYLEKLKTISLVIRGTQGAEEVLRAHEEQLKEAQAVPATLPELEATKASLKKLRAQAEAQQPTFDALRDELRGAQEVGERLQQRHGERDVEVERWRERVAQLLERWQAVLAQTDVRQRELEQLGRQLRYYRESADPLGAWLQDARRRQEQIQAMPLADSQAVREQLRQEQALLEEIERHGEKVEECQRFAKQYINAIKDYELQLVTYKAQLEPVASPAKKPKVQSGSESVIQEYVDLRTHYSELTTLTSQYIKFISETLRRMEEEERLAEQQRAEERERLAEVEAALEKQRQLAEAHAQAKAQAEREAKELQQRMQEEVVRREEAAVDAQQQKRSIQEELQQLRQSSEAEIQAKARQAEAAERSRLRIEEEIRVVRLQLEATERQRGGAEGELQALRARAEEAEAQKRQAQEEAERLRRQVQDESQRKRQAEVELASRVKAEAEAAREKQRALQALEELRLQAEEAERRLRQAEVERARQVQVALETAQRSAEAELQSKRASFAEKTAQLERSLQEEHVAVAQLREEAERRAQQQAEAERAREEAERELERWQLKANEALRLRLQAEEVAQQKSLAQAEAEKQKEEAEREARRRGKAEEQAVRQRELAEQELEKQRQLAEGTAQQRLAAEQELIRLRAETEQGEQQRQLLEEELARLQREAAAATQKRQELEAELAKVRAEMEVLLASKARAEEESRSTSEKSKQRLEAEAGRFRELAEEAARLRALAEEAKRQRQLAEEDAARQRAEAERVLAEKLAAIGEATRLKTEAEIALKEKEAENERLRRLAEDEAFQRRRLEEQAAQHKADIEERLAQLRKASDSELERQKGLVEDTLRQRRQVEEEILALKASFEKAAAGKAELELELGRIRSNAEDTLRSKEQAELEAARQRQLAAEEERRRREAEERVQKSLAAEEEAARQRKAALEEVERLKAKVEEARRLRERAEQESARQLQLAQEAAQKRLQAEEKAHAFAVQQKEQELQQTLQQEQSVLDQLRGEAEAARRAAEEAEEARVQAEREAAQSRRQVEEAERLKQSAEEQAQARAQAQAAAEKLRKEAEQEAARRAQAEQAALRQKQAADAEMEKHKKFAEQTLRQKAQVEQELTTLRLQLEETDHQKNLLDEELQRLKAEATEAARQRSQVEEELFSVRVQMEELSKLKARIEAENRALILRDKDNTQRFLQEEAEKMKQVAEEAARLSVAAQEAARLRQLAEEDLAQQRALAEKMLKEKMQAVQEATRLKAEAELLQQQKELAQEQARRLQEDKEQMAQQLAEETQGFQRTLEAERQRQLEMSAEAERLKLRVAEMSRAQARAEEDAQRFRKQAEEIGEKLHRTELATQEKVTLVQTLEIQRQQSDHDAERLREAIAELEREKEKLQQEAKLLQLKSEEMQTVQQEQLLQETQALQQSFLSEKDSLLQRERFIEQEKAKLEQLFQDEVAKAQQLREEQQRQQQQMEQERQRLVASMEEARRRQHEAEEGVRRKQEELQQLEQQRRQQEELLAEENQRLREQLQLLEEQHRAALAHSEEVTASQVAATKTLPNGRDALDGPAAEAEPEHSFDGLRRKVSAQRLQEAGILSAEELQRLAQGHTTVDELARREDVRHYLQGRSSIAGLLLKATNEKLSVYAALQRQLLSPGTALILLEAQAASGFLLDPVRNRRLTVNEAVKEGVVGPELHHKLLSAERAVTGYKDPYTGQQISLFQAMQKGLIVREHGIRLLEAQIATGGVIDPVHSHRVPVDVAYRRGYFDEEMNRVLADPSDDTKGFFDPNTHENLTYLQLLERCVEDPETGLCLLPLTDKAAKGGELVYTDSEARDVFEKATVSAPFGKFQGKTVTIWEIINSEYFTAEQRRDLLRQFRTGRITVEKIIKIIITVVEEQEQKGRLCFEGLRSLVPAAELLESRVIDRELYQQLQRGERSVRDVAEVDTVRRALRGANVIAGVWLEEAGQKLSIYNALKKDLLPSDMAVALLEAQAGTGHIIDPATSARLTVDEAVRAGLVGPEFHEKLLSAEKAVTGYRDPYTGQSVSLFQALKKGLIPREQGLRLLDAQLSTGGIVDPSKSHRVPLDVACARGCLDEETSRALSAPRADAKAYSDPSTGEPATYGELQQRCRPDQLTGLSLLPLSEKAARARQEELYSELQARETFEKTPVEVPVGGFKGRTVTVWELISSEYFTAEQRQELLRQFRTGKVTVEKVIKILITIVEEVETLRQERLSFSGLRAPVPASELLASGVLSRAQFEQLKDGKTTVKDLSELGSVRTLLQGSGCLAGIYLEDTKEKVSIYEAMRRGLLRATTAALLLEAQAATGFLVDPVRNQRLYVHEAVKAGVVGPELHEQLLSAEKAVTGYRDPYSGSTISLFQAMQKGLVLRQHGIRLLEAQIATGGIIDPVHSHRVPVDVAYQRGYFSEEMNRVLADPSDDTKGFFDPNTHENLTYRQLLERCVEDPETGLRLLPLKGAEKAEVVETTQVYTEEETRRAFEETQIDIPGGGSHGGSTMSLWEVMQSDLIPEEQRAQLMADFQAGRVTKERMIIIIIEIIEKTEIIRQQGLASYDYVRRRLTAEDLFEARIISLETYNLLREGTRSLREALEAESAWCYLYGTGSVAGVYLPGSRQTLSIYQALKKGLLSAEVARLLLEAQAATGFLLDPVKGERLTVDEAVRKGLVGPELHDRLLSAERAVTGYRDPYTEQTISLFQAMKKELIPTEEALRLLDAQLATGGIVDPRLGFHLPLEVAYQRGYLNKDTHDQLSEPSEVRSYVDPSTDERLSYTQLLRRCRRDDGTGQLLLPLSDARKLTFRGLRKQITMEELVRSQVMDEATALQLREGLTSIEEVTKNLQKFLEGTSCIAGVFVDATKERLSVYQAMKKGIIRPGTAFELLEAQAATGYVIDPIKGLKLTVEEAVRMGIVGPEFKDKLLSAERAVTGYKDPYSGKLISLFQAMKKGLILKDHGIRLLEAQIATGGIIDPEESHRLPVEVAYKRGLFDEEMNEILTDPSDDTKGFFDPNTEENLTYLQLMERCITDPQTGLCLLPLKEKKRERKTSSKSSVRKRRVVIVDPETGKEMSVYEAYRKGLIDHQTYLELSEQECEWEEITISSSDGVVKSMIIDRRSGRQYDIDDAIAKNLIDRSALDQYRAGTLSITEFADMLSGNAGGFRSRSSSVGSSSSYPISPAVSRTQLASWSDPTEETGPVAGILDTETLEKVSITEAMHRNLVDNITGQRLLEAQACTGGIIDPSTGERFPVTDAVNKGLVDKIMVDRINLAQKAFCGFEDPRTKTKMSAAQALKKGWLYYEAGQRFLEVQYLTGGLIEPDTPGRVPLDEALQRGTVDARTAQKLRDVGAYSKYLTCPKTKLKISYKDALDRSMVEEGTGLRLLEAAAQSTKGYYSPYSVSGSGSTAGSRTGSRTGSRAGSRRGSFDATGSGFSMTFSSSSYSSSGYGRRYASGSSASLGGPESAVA
Sequence of UniProt O15260 (O15260 whole entry): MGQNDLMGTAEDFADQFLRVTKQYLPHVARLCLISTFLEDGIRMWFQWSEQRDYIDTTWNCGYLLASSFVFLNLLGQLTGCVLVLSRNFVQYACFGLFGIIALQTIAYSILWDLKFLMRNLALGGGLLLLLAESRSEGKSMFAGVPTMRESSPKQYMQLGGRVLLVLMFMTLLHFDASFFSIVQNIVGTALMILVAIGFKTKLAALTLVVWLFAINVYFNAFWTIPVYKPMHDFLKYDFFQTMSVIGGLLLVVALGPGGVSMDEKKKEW
Sequence of UniProt P60981 (P60981 whole entry): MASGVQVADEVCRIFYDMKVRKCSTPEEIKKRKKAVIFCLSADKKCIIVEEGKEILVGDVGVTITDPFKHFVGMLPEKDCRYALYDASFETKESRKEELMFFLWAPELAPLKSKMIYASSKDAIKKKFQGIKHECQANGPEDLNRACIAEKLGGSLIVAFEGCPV

Lysine labeling ratio R10:1, inactive:
ACSL4 (lysine site: K702) (UniProt O60488) 2.14
UniProt Q99623 (lysine site: K147) 3.43
SEMA3C (lysine site: K40) (UniProt Q99985) 3.38
CELSR2 (lysine site: K1846) (UniProt Q9HCU4) 3.09
CPNE1 (lysine site: K73) (UniProt Q99829) 2.97
DDX3X (lysine site: K118) (UniProt O00571) 4.1
UniProt P05787 (lysine site: K472) 2.67
EHD1 (lysine site: K220) (UniProt Q9H4M9) 4.05
UniProt Q15149 (lysine site: K1896) 5.17
SEMA4D (lysine site: K219) (UniProt Q92854) 2.27
JPT2 (lysine site: K90) (UniProt Q9H910) 5.53
ITGA6 (lysine site: K404) (UniProt P23229) 6.64
UniProt Q9UHN6 (lysine site: K767) 3.26
UniProt Q15149 (lysine site: K195) 4.55
FASN (lysine site: K1704) (UniProt P49327) 2.46
ATP1B1 (lysine site: K111) (UniProt P05026) 2.14
TM9SF2 (lysine site: K495) (UniProt Q99805) 4.38
SLC3A2 (lysine site: K245) (UniProt P08195) 5.72
DYNC1H1 (lysine site: K2239) (UniProt Q14204) 6.84
TFRC (lysine site: K161) (UniProt P02786) 6.73
ITGA3 (lysine site: K638) (UniProt P26006) 5.04
ENAH (lysine site: K559) (UniProt Q8N8S7) 2.92
HSPD1 (lysine site: K250) (UniProt P10809) 2.65
EPCAM (lysine site: K160) (UniProt P16422) 2.33
STOML2 (lysine site: K145) (UniProt Q9UJZ1) 3.01
PTBP1 (lysine site: K271) (UniProt P26599) 2.72
DISP1 (lysine site: K908) (UniProt Q96F81) 3.35
UniProt P08727 (lysine site: K168) 4.76
SURF4 (lysine site: K139) (UniProt O15260) 3.69

Lysine labeling ratio R10:1, active:
UniProt P60866 (lysine site: K75) 1.91
UniProt P62249 (lysine site: K26) 1.43
CDCP1 (lysine site: K454) (UniProt Q9H5V8) 1.89
CCT6A (lysine site: K388) (UniProt P40227) 1.46
UniProt P60842 (lysine site: K238) 1.54
UniProt Q15149 (lysine site: K4205) 1.51
DSTN (lysine site: K78) (UniProt P60981) 1.54
UniProt Q13275 (lysine site: K239) 1.5
VAPA (lysine site: K174) (UniProt Q9P0L0) 1.89
PTPRM (lysine site: K234) (UniProt P28827) 1.53
XRCC6 (lysine site: K516) (UniProt P12956) 0.712
